Experimental findings from the supplement of paper PMC6555819 are described below.

This assay deals with RARg:RXRa (NR concentration 270 nM, RXRa partner concentration 90 nM). Nature of the assay: PBM binding z-score (relative to random genomic background probes); higher = stronger binding; sequences stand for … in GC…GCGATTGACAGCGTAGAATGAAGG
Summed up:
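Random background probes are the reference for binding z-scores. These scores derive from regression-normalized fluorescence on custom Agilent 4×180K protein-binding microarrays incubated 1 h with ligand-free nuclear receptor dimers. Binding was detected with antibodies against each partner (one per run).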
Turning to CCGAGTAGGTTATGGGGCATCCAGGCAACGGTGA, the PBM binding z-score turned out to be 0.651.

Consider GGAAAGAGGGCAAAGTTGATAGCATCTGTCGACG, for which the PBM binding z-score was 2.84.

Turning to CAGCCTAGGTCAAGGCCAGTATAGGAGGAACGTT, the PBM binding z-score amounted to 4.16.

As for AGTATTAGTTGAGACGAGGGCAACCGATAGGTTG, the PBM binding z-score is 0.642.

For TCTCGGAGGACACGAAAGATCAGAGCTCGACATC, the PBM binding z-score came out at 0.634.

ATAAGTAGGTTAAGGGTCATTCAGGTTGGTTCGC: the PBM binding z-score was 4.8.

Take CCTAGTTGGTTAGGAGGTCACACACCGGATATGA: the PBM binding z-score is 4.04.

As to CGTCAAAGTTCAACTAAGGTAACGGAAAGCACGC, the PBM binding z-score came to 5.99.

In the case of ATCTCTAGGTAACAGTTCAGTGAATCCCGAGGAT, the PBM binding z-score was 0.757.

Sequence TAGCCTAGGTCAGATCGGGCCACTATACGCTATA displayed a PBM binding z-score of 2.78.

CGTCAAAGTTAAACTAAGGTAACGTAAAGCACGC: the PBM binding z-score stood at 0.536.

Consider ACTTACGGGTCAACGAGGTTTTAGCACGCGTATA, for which the PBM binding z-score was 5.26.

CCTGCTAGGTCAATGGTTAGCTAAAGCAGCTCGC came in with a PBM binding z-score of 3.3.

With CGTCAAAGTTCATCTAAGGTAACGTAAAGCACGC, the PBM binding z-score came out at 5.77.

As to TCTTGTAGATCAAAGGTTAAGTAAGCCGAAGCCT, the PBM binding z-score is 2.18.

Consider CCGACTGGGGCAGAAAGGGTACCATACCATCCGG, for which the PBM binding z-score was 0.0836.

The sequence GCTGCTAGGTCAACTGATGGTCAGGTAAAGCTCG showed a PBM binding z-score of 5.13.

Take TCAGACAGGTGCAGGTAACTCAGGTACGCAGTCG: the PBM binding z-score was -0.0126.

For the sequence TAGCCTAGGTCATGCGGGCCGGTATAGTGTCGGC, the PBM binding z-score was 3.71.

TTTTGTAGATCAATAGAGGTTAAGAAAGTGCGCT: the PBM binding z-score is 0.945.

TAGCCTAGGTCATTGGTCCAGTATAGTACGCATC came in with a PBM binding z-score of 3.61.

Regarding TCATATAGGTAAATGCAAGGTGAAAGTCCGATCT, the PBM binding z-score was found to be 1.09.

ATCTCGAGGTAACAAGTTCAGTGAAAGAGAGGAC came in with a PBM binding z-score of 2.13.

Take AATACAGGGTCATCGTAGGCCAGAGAACGCACAG: the PBM binding z-score came to 6.12.

GCAGACAAGTGAAACGCAGGTAACTCAGGGTGGC: the PBM binding z-score is -0.267.

Regarding TCATATAGGTAATACGGGTGAAAGTCGGCATCTA, the PBM binding z-score is 0.35.

Sequence GCGTATAGGTAATACAAGGTGAAAGTCCGATTGT registered a PBM binding z-score of 0.423.

As for CAAACTAAGTCAAAGGTCAAAGTCGAGCCAACCA, the PBM binding z-score was 6.82.

Sequence GCTATTAGTTGAAAGGCCAACCGAATGATTCTCG showed a PBM binding z-score of 0.828.

In turn, GCATAGAGGTAATACAAGGTGAAAGTCCGATTGT had a PBM binding z-score of 0.816.

ATATGTAGGTTTAGGGTCATTCAGGTTGGTTCGC displayed a PBM binding z-score of 3.53.

The sequence TCTCGGAGGACACGAAAGGTCAGAGTTCGACATC gave a PBM binding z-score of 5.04.

For the sequence TAGCCTAGGTCTTTGGGCCAGTATAGTACGCATC, the PBM binding z-score was -0.253.

As to CCTCGGAGGACAGAAGGCCAGAGCTGTCCGCTTT, the PBM binding z-score was -0.112.

Sequence TTACCAAGGTGTAAGGTCGTTGATGCACGCCTTG showed a PBM binding z-score of 0.528.

Consider ATCTCTAGATAACAAGTTCAGTGAAAGAGAGGAC, for which the PBM binding z-score came to 0.77.

The sequence ATCGAAAGGTCGAGGTGAATATAGAGAAAGGGAA gave a PBM binding z-score of 4.52.

In the case of CATACAGGGTTAGCTAGGCCAGAGTAGGGACGGC, the PBM binding z-score came to 0.782.

CCTGCTATGTCATGGTCAGCTAATCTACAGTATG had a PBM binding z-score of 0.518.

On to AGAATGAGGTAATTAAGATCAGGGAATTGCGGTC, for which the PBM binding z-score came out at 0.105.
